Bioassay records deposited in PubChem BioAssay by several laboratories.
Hits are enriched below; roughly 4.3% of the tested compounds scored in any of these assays.
FAS TE block: inhibitors of human fatty acid synthase thioesterase domain; P49327; recombinant FAS-TE, OMFH fluorogenic substrate, fluorescence endpoint; inhibition, % at 15 µM; 360,000 compounds, 0.67% hits;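 active = compounds whose normalised, plate-corrected inhibition of enzyme fluorescence in the single-dose primary screen is 50% or more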;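 note: 0% = DMSO with enzyme and 100% = substrate without enzyme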
ADAM10 inh: ADAM10 inhibition, QFRET primary screen; recombinant ADAM10, EDANS/DABCYL FRET peptide cleavage, 3 h; inhibition, % at 7 µM; 370,000 compounds, 0.62% hits;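 active = inhibition above a per-campaign cutoff equal to the mean of compounds falling between control-based bounds plus 3 SD, cut at about 20% in these data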;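 note: 0% = DMSO wells while the 100% control is not disclosed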
ADAM17 inh: ADAM17 inhibition, QFRET primary screen | inhibition, % at 6.95 µM | P78536 | recombinant ADAM17, EDANS/DABCYL FRET peptide cleavage | 370,000 compounds, 0.83% hits;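 active = inhibition above the mean of compounds lying between control limits plus 3 SD, set per campaign, cut at about 8.5% in these data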;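 note: 0% = DMSO-only wells as the low control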
Target sequence (P78536 215-824 limits assumed): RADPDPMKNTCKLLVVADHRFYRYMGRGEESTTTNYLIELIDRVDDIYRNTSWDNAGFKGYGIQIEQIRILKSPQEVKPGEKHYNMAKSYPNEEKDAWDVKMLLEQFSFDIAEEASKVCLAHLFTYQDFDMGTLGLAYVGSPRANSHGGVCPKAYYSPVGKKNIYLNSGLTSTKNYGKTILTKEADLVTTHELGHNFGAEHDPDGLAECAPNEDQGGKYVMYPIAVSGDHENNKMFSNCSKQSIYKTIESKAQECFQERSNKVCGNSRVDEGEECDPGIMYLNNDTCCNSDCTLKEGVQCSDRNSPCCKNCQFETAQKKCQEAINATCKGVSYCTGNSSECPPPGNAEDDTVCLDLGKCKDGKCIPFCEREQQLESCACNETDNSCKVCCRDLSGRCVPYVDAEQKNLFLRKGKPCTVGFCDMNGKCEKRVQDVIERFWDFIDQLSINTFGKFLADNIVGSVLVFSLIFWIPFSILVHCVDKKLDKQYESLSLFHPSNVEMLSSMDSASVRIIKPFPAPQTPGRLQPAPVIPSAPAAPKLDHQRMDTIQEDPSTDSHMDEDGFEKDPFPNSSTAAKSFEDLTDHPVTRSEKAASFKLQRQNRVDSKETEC
HGIII-sPLA2 inh: Blocks human group III sPLA2 activity | 370,000 compounds, 0.56% hits | AID 743126 | Q9NZ20 | inhibition, % at 12.2 µM | QFRET BODIPY PC-A2 liposome hydrolysis, fluorescence;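 active = inhibition above mean plus 3 SD of compounds lying within the high and low control bounds, cut at about 19% in these data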;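 note: 0% = median of test compound wells and 100% = no enzyme DMSO wells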
NR3A LBD binder: NR3A (human) ligand-binding domain modulation; Tm shift relative to glycine control, % at 25 µM; 340,000 compounds, 2.5% hits; NR3A LBD differential scanning fluorimetry, Tm shift; 0% = protein alone, 100% = glycine-bound protein; AID 1259313;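 active = melting temperature shift of at least 10% of the positive control shift, at one fixed dose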
ADAM10 confirm: confirmation of inhibitors of human ADAM10. shares compounds with ADAM10 inh. ADAM10 QFRET peptide cleavage, EDANS fluorescence. inhibition, % at 6.95 µM. 2,100 compounds, 1% hits. AID 743208;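 active = inhibition above about 20% chosen separately for each screening run, limit read from the data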;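 note: 0% = DMSO wells and 100% = marimastat wells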
ADAM17 ctr: counter-screen for ADAM10 exosite inhibitors: inhibitors of human ADAM17; AID 743214; ADAM17 QFRET peptide cleavage, EDANS fluorescence; inhibition, % at 6.95 µM; 2,100 compounds, 0.5% hits; shares compounds with ADAM10 inh;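 active = mean triplicate inhibition above the solvent-only control wells' mean plus 3 SD, cut at about 12% in these data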;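 note: 0% = DMSO wells and 100% = marimastat wells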
ADAM10 ctr: ADAM10 inhibition, counter-screen for ADAM17 exosite hits; shares compounds with ADAM17 inh; recombinant ADAM10, EDANS/DABCYL FRET peptide cleavage, 3 h; inhibition, % at 6.95 µM; 2,900 compounds, 47% hits; AID 743256;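 active = mean inhibition over the triplicate runs exceeds the activity threshold set in the earlier primary screen, cut at about 20% in these data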;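 note: 0% = DMSO wells and 100% = marimastat wells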
ADAM17 confirm: human ADAM17 inhibition, confirmation. shares compounds with ADAM17 inh. recombinant ADAM17, EDANS/DABCYL QFRET peptide cleavage. inhibition, % at 6.95 µM. 2,900 compounds, 65% hits;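 active = mean inhibition across replicates above the hit cutoff set in the primary screen, cut at about 8.5% in these data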;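 note: 0% = DMSO wells and 100% = marimastat wells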
Active calls of the source: *; / = no result given.

SMILES	FAS TE block	ADAM10 inh	ADAM17 inh	HGIII-sPLA2 inh	NR3A LBD binder	ADAM10 confirm	ADAM17 ctr	ADAM10 ctr	ADAM17 confirm
O=C(NCc1ccccc1)c1cccc(COc2ccc(Cl)cc2)c1	20	12	3	-16	-6	/	/	/	/
COC(=O)[C@]12C[C@H](CC(=O)NCc3cccc4ccccc34)C(=O)N(Cc3ccco3)C1=C[C@H](C1CCCC1)O[C@@H]2C	/	22*	14*	-13	/	9	4	34*	17*
COc1ccc(NC(=O)N(C)C[C@H]2Oc3ccc(NC(=O)NC(C)C)cc3C(=O)N([C@H](C)CO)C[C@@H]2C)cc1	-12	-12	-6	8	1	/	/	/	/
N=c1c2c(ncn1Cc1ccco1)Oc1ccc3ccccc3c1C2c1ccccc1 (configuration not stated)	44	20*	11*	-17	-2	7	2	19	12*
CCC(C(=O)Nc1c(C)cccc1C)n1c(-c2ccc(-c3ccccc3)cc2)nc2ccccc21 (configuration not stated)	/	-12	2	1	/	/	/	/	/
NC(=O)[C@H]1CC2(CC(c3cccc(NC(=O)CC(c4ccccc4)c4ccccc4)c3)=NO2)CN1C(=O)CC(c1ccccc1)c1ccccc1 (some centres not stated)	46	31*	16*	-38	17*	13	4	33*	19*
CCCCCCCCNS(=O)(=O)CC1NCc2ccc(C)cc21 (configuration not stated)	/	0	2	-6	/	/	/	/	/
Cc1cccc(OCCNC(=O)c2cccc(Oc3ccc(C(F)(F)F)cc3[N+](=O)[O-])c2)c1	30	32*	14*	-13	-5	11	4	34*	18*
C(=C\c1ccccc1)/CN1CCN(C(c2ccccc2)c2nnnn2-c2ccc3c(c2)OCCO3)CC1 (configuration not stated)	24	29*	14*	-10	/	5	2	20*	9.9*
COc1cc(C2c3cc4c(cc3OC(N3CCCCC3)C2C)OCO4)cc(OC)c1O (configuration not stated)	1	7	8	-6	0	/	/	/	/
C=CC[C@H](CC(=O)N(CCO)Cc1ccccc1)C(=O)N[C@H](COC(=O)[C@@H](CC=C)Cc1ccc(F)cc1)Cc1c[nH]c2ccccc12	19	27*	15*	-87	-3	8	3	41*	23*
Cc1[nH][nH]c(=O)c1C=Nc1ccc(C(F)(F)F)cc1	7	-4	-1	4	-2	/	/	/	/
C[C@]12Cc3ccccc3C1CC1=N[C@@H](C3CCCCC3)O[C@@]13C[C@@H]2C(=O)N3C1CCN(Cc2ccccc2)CC1 (some centres not stated)	/	-3	-1	-3	/	/	/	/	/
COc1ccc(-c2cc(-c3ccccc3O)[nH]n2)cc1	13	14	4	-42	3	/	/	/	/
O=C(CSc1nnc(Cc2cccs2)n1-c1ccc(Cl)cc1)Nc1ccc(OCc2ccccc2)cc1	/	26*	14*	-21	/	13	3	23*	16*
CC(=O)Nc1ccc(SCC(=O)c2cc(C)n(-c3ccccc3F)c2C)cc1	10	8	2	-19	-11	/	/	/	/
O=C(COC(=O)c1ccc(Sc2ncn[nH]2)c([N+](=O)[O-])c1)Nc1ccc(Cl)c(Cl)c1	/	20*	10.0*	-23	/	8	1	38*	20*
Cc1ccc(-c2cc(-c3ccc(C)cc3O)[nH]n2)cc1	17	33*	12*	-34	3	9	3	25*	14*
CCC(C(=O)OCC(=O)Nc1cc(Cl)cc(Cl)c1)c1ccccc1 (configuration not stated)	40	42*	19*	-26	12*	10	4	23*	12*
